# DT40 TDP1 no CPT: qHTS for Inhibitors of human tyrosyl-DNA phosphodiesterase 1 (TDP1): qHTS in cells in absence of CPT; DT40 Tdp1-/- hTDP1 cells, no CPT, ATP luminescence, 48 h; Potency, µM (top dose mostly 46.2 µM), inactives show top-dose activity change, negative = growth inhibition, hits mostly inhibitors; 420,000 compounds, 15% hits; also: nearly all actives have a fitted effect of over 55% in size
#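 Luminescent ATP content (CellTiter-Glo) served as the growth readout. Knockout chicken DT40 cells expressing human TDP1 were exposed to compounds without camptothecin for a minimum 48 hr at 37 °C.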
# DT40 TDP1 CPT: qHTS for Inhibitors of human tyrosyl-DNA phosphodiesterase 1 (TDP1): qHTS in cells in presence of CPT; chicken DT40 Tdp1-/-;hTDP1 cells + 20 nM CPT, ATP luminescence, 48 h; Potency, µM (top dose mostly 46.2 µM), for the others: top-dose activity change, negative = growth inhibition, usual class: inhibitors; 420,000 compounds, 12% hits; AID 686979, 2013; also: nearly all actives have a fitted effect of over 55% in size
#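 Chicken DT40 Tdp1-/- cells stably complemented with human TDP1 were seeded at 400 cells/well in medium containing 20 nM camptothecin, exposed to pin-transferred compounds, and grown at 37 °C for at least 48 hr. Viability was read as ATP luminescence.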
# TDP1 block: qHTS Assay for Inhibitors of Tyrosyl-DNA Phosphodiesterase (TDP1). Tyrosyl-DNA phosphodiesterase 1 (Homo sapiens), Q9NUW8. recombinant TDP1, AlphaScreen DNA substrate cleavage. Potency, µM (highest dose often 130 µM), for inactives: top-dose activity change, negative = inhibition, usual class: inhibitors. 350,000 compounds, 0.28% hits. AID 485290, 2010; also: nearly all actives have a fitted effect of over 40% in size
#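 Steps: enzyme plus compound, 15 min RT; add biotin/phosphotyrosine-FITC oligonucleotide (15 nM final), react 5 min; add donor/acceptor beads (10 ug/ml final), 10 min; read AlphaScreen. Tdp1 at 1 nM final.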
# Gal4-VP16 FLuc: VP16 counterscreen qHTS for inhibitors of ROR gamma transcriptional activity. Drosophila S2 Gal4-VP16 UAS-luciferase, luminescence, 20 h. Potency, µM (doses to about 53.6 µM), inactives show at the top dose activity, negative = inhibition, most hits filed as inhibitors. 310,000 compounds, 3.5% hits. AID 2546, 2010;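 also: Gal4-VP16 expression switched on by copper sulfate through the metallothionein promoter; nearly all actives have a fitted effect of over 50% in size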
# RORg inh: qHTS for inhibitors of ROR gamma transcriptional activity; Nuclear receptor ROR-gamma (Mus musculus), P51450; Drosophila S2 Gal4-RORgamma UAS-luciferase reporter, 20 h; Potency, µM (titrated, usually from 53.6 µM), inactives show at the top dose activity change, negative = inhibition, most hits filed as inhibitors; 310,000 compounds, 5.4% hits; also: nearly all actives have a fitted effect of over 60% in size
# Target sequence (P51450 whole entry, looked up, the tested form may be a part): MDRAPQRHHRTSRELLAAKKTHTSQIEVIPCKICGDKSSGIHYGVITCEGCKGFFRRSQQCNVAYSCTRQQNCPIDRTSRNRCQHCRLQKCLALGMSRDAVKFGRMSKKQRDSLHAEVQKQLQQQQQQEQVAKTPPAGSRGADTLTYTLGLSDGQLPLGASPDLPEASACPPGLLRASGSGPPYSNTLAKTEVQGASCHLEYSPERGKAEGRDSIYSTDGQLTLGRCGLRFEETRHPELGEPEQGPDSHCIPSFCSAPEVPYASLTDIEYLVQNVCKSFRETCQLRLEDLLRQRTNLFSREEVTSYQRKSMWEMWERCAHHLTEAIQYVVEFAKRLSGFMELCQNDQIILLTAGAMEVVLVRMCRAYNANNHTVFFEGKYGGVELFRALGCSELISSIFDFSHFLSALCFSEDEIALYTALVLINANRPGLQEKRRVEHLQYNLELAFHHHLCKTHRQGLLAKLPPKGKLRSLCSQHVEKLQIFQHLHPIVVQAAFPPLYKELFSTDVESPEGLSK
#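 Stably transfected Drosophila Schneider cells are the test system, with ROR gamma fused to Gal4 and luciferase under UAS control; luminescence is read after 20 hr of 700 uM copper sulfate induction at ambient temperature.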
# Active calls of the source: *; ? = inconclusive; nt = not tested or not shown; [ ] = remark or other dose. Hits are enriched below; roughly 19% of the tested compounds scored in any of these assays. Calls follow the shape of the dose curve; as a rule, active = well fitted curve in the direction sought with a large enough effect; inconclusive = small, poorly fitted or top-dose-only effect, or another doubt; inactive = no such curve, though single readings can be large; an effect the other way counts as inactive or inconclusive. % is scaled to controls: 0 for no effect and ±100 for the full control effect; potency is read from the fitted curve at half-maximal effect.
SMILES,DT40 TDP1 no CPT,DT40 TDP1 CPT,TDP1 block,Gal4-VP16 FLuc,RORg inh
Clc1ccccc1C1=Nn2c(nnc2-c2ccncc2)SC1,10µM*,6.5µM*,7%,-15%,-19%
N#Cc1c(-c2ccc(F)cc2)c(-c2ccc(F)cc2)nn(CCO)c1=O,3.3µM*,4.6µM*,nt,nt,nt
Cc1ccc(C(=O)NCC(=O)NCC(c2cccs2)N2CCOCC2)cc1C (stereo not drawn),-1%,5%,0%,nt,nt
Cc1c(Cl)ccc2c(C(O)CBr)cc(-c3ccccc3)nc12 (stereo not drawn),16µM*,?,nt,nt,nt
Cc1c(C)c2ccc(O[C@@H]3O[C@H](CO)[C@H](O)[C@H](O)[C@H]3O)c(C)c2oc1=O,-10%,6%,nt,14%,2%
Cc1cccc(NC(=O)CCc2ccc(N3C(N)=NC(N)=NC3(C)C)cc2)c1,0.37µM*,0.33µM*,nt,nt,nt
O=C(N/N=C/C=C/c1ccc2c(c1)OCO2)c1ccc([N+](=O)[O-])cc1,-21%,-15%,0%,10µM*,2µM*
O=[N+]([O-])c1ccc2nc(Cl)nc(-c3ccccc3)c2c1,7.3µM*,12µM*,nt,1%,-13%
Cc1[nH]c2ccccc2c1C(=O)CN1CCCCC1CCO (stereo not drawn),16µM*,?,3%,-3%,-28%
Cc1cc(N2CCN(Cc3cn(C)nc3-c3ccccc3F)CC2)cc(C)n1,5.8µM*,5.8µM*,-3%,5%,0%
Cc1c(Cl)cccc1-n1c(SCC(=O)NCc2ccccc2)nc2n[nH]c(C)c2c1=N,12µM*,15µM*,-1%,nt,nt
NS(=O)(=O)c1ccc(NC(=O)c2cc(-c3cc(Cl)ccc3O)n[nH]2)cc1,?,-7%,nt,-19%,3%
Cc1cc(C)n2nc(C(=O)OCC(=O)Nc3ccc(C)c(F)c3)nc2n1,10%,-14%,0%,nt,nt
Cc1ccc(CNC(=O)C(C)n2c(=O)cc(-c3ccccc3)c3c(C)nn(C)c32)cc1 (stereo not drawn),?,18µM*,6%,nt,nt
Cc1noc(C)c1CN1C(=O)NC2(CCCCCCC2)C1=O,-10%,-19%,-7%,?,-32%
CCOC(=O)c1[nH]c2ccc(OCC)cc2c1NC(=O)CN1CCC2(CC1)OCCO2,?,?,-4%,-11%,15%
COc1ccc(CNC(=O)c2sc(=O)n(Cc3cc(Cl)ccc3OC)c2C)cc1,16µM*,?,nt,nt,nt
COc1ccccc1OCC(=O)NCc1n[nH]c(=O)c2ccccc12,?,?,-1%,nt,nt
COc1ccc(C)cc1S(=O)(=O)N1CCC(C(=O)NCCC2=CCCCC2)CC1,?,?,-1%,-4%,-9%
O=C(NCCc1ccc(Cl)cc1)C1CC(=O)N(C2CCCC2)C1 (stereo not drawn),19%,-15%,3%,2%,-3%
COc1ccc(C(=O)CNc2ccc3ccccc3c2)cc1,?,-8%,nt,?,13µM*
Cc1ccc(Cn2c(C(=O)NCCCN3CCOCC3)cc3sccc32)cc1,?,-24%,3%,-12%,-12%
O=C(O)CCC(=O)N1CCN(c2nc(-c3ccccc3)c3ccccc3n2)CC1,-17%,-16%,nt,1%,37%
O=C(c1cccc(OC2CCN(Cc3ccc(F)cc3Cl)CC2)c1)N1CCCC1,?,21µM*,2%,7%,12%
O=C(CCCn1c(=O)[nH]c2cc(Cl)ccc2c1=O)N1CCN(c2ccc([N+](=O)[O-])cc2)CC1,?,?,3%,5%,10%
SMILES,DT40 TDP1 no CPT,DT40 TDP1 CPT,TDP1 block,Gal4-VP16 FLuc,RORg inh
c1csc(CNc2nc(Oc3ccncc3)c3sccc3n2)c1,-14%,-26%,nt,nt,nt
COC(=O)[C@@]1(Cc2ccc(OC)cc2)[C@@H]2[C@@H](CC(=O)[C@H]2CC(=O)C(=O)N(C)C)CN1C(=O)c1ccccc1,?,23µM*,-4%,4%,?
CCCCNS(=O)(=O)c1ccc2nc(-c3cccnc3)cc(C(=O)NC(C)CC)c2c1 (stereo not drawn),-11%,-13%,0%,-19%,?
CCOC(=O)/C(=C\Nc1ccc(OC(F)(F)F)cc1)Sc1ncc(C(F)(F)F)cc1Cl,12µM*,16µM*,2%,13%,0%
CCOC(=O)c1cnc2ccc(C)cc2c1NCCO,-17%,-8%,2%,-16%,-22%
Cc1ccccc1C(=O)N(Cc1nc2ccccc2c(=O)[nH]1)C1CCCC1,?,?,-3%,-1%,?
O=c1c2c3c(sc2ncn1-n1cccc1)CCCCC3,?,-15%,0%,-9%,29%
Nc1ccc(C(=O)N2N=C(c3ccc(F)cc3)CC2(O)C(F)(F)F)cc1 (stereo not drawn),9%,-7%,nt,-23%,?
CCCCOC(=O)C1=C(C)NC(=O)NC1c1cc2c(cc1Br)OCO2 (stereo not drawn),23µM*,23µM*,4%,1%,5%
Cc1ccccc1Cn1c(O)c(N=NC(=S)Nc2ccccc2F)c2ccccc21,6.5µM*,5.8µM*,10%,?,2.5µM*
Cc1cccc(CNc2nc(-c3ccccc3CN(C)C)nc3ccccc23)c1,5.2µM*,13µM*,16%[56.1 µM],?,22µM*
COC(=O)CSc1nc(NC(C)(C)C)nc(N(C)C)n1,-23%,5%,3%,-15%,-1%
O=C(c1cccc(OC2CCN(Cc3cc(F)cc(F)c3)CC2)c1)N1CCCC1,?,?,1%,-5%,-5%
O=C(NCCCN1CCOCC1)c1nn(-c2ccccc2)c(=O)c2ccccc12,10%,15%,2%,nt,nt
CCC(CO)Oc1cc(NCc2ccccc2F)c2ncn(C(C)C)c2c1 (stereo not drawn),16µM*,21µM*,8%,nt,nt
CC(=O)Nc1ccc(C(=O)N2CCc3cc4c(cc3C2C)OCCCO4)cc1 (stereo not drawn),18µM*,?,nt,-3%,12%
CCC(=O)N1c2ccc(S(=O)(=O)CCC(=O)NCc3cccs3)cc2CC1C (stereo not drawn),?,?,-7%,-2%,6%
CCn1ncc(C2=NOC(C(=O)Nc3cccc(C(C)=O)c3)C2)c1C (stereo not drawn),21µM*,?,1%,0%,2%
Cc1cccc(-n2cc(CNCCc3nc(C)cc(C)n3)c(-c3cccc(F)c3)n2)c1,4.6µM*,12µM*,nt,-13%,-35%
CCc1cccc(C)c1NC(=O)CSc1ncn[nH]1,-3%,-13%,5%,21%,-1%
